Holding throughout (assay): NCI-60 one-dose screen, 48 h (100 = growth as untreated, 0 = no growth, -100 = all killed)
Details in all cases: 10 µM unless noted

Experiment [1] concerns SK-MEL-2 melanoma.
For experiment [2], the system named is EKVX NSCLC.
For experiment [3], the system named is SN12C renal.
For experiment [4], the system named is UO-31 renal.
For experiment [5], the system named is TK-10 renal.
Experiment [6] has as its system ACHN renal.
In experiment [7] the test system is A498 renal.
For experiment [8], the system named is CCRF-CEM leukemia.
Experiment [9] deals with MOLT-4 leukemia.
Experiment [10] relates to SR leukemia.
Experiment [11] deals with RPMI-8226 leukemia.
Experiment [12] deals with OVCAR-8 ovarian.
The test system of experiment [13] is OVCAR-5 ovarian.
The subject of experiment [14] is OVCAR-4 ovarian.
For experiment [15], the system named is SK-OV-3 ovarian.
Experiment [16] has as its system IGROV1 ovarian.
Experiment [17] has as its system HS 578T breast.
The test system of experiment [18] is NCI/ADR-RES ovarian.
In experiment [19] the test system is OVCAR-3 ovarian.

About 83,000 compounds went through this panel and 20% of them were active in at least one assay; those are over-represented in the sample as a whole.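 Plates (96-well) were seeded with cells, treated with compound at one concentration, and incubated for 48 hours before percent growth was determined.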 A number with no mark means an inactive call. Calls of active or inactive are those of the source. Rule for the calls: active = growth percent below 10; inactive = the rest.

Take `CCC1S/C(=N\N=C(/C)c2ccco2)N(c2ccccc2)C1=O` (stereo not given): the growth in experiment [1] was 112%; in experiment [2] it was 109%; in [3], 141%; in experiment [4] it was 94.8%; in experiment [5], 79.4%; in experiment [6], 110%. The growth in experiment [7] was 160%; in experiment [8] it was -58.4% (active); in [9], 78.7%; in [10], 92.4%; in [11], 60.4%; in experiment [12] it was 106%. Moreover, the growth was 105% in [13]; 98.4% in experiment [14]; 135% in experiment [15]; -17.1% (active) in [16]; 231% in [17]; 105% in experiment [18].
As to `O=C1C(SCCO)=C(SCCO)C(=O)N1c1ccc(-c2ccccc2)cc1`, the growth was -73.5% (active) in [1]; 129% in [2]; 72.4% in [3]; -96.5% (active) in [4]; -57.8% (active) in [5]; -99.5% (active) in experiment [6]. In addition, the growth is 105% in [7]; -43.8% (active) in experiment [8]; -33.6% (active) in [9]; -47.6% (active) in experiment [10]; -14% (active) in [11]; 3.35% (active) in experiment [12]. Also, the growth in experiment [13] was 102%; in experiment [14], 10.3%; in [15], 106%; in [19], -92% (active); in experiment [17], -50.7% (active); in experiment [18] it was 104%.
Consider `NS(=O)(=O)c1ccc(-n2nc(-c3ccc(Cl)cc3)ccc2=O)cc1`, for which the growth in experiment [1] is 86.1%; in experiment [2], 99.7%; in experiment [3] it was 109%; in [4], 91.7%; in experiment [5], 123%; in experiment [6] it was 101%. Further, the growth in experiment [7] was 102%; in experiment [8], 86.4%; in [9] it was 96.4%; in [10], 64.4%; in experiment [11] it was 99%; in [12], 102%. Also, the growth in experiment [13] is 99.9%; in [14] it was 100%; in experiment [15], 93.8%; in experiment [17], 88.2%; in [18], 68.4%.
Consider `C[C@H]1C=C(C[C@@H](O)CC#CC#CCCCCC[C@@H](O)[C@H]2CCC(=O)O2)C(=O)O1`, for which the growth in [1] is 118%; in experiment [2] it was 96.7%; in [3], 105%; in experiment [4] it was 81.2%; in [5], 115%; in experiment [6] it was 103%. Moreover, the growth was 107% in experiment [7]; 106% in [8]; 114% in experiment [9]; 121% in experiment [10]; 114% in [11]; 110% in experiment [12]. For the same compound, the growth in experiment [13] was 95.6%; in experiment [14], 105%; in experiment [15], 95.5%; in [16], 54.1%; in [17] it was 117%; in [18], 95.5%.
On to `CN(C)c1ccc(/C=N/N=C(N)N)cc1`, for which the growth was 78.6% in experiment [1]; 89.3% in experiment [2]; 82.3% in experiment [3]; 72.5% in experiment [4]; 106% in experiment [5]; 98.5% in experiment [6]. Besides, the growth in [7] is 17.7%; in experiment [8] it was 104%; in [9], 83.2%; in [10], 54.8%; in experiment [12] it was 91.1%; in experiment [13], 116%. Also, the growth in experiment [14] is 81.9%; in experiment [15], 82.5%; in experiment [16], 69.8%; in [19], 66.3%; in experiment [17], 78.2%.
For `Cc1nssc1=S`, the growth in experiment [1] was 88.6%; in [2], 96.5%; in [3], 118%; in [4], 87.9%; in experiment [5], 96.4%; in experiment [6], 109%. In addition, the growth in [7] is 147%; in experiment [8], 92.2%; in experiment [9] it was 99.8%; in experiment [10] it was 97.6%; in experiment [11], 97%; in experiment [12] it was 97.9%. Moreover, the growth in experiment [13] is 94.6%; in experiment [14], 109%; in [15], 110%; in experiment [16] it was -13.5% (active); in experiment [17], 98.3%; in [18], 96.6%.
For the compound `CC(C(C(=O)N1CCCCC1)N1CCCCC1)N1CCCCC1` (stereo not given), the growth in [1] was 111%; in experiment [2], 112%; in [3] it was 102%; in experiment [4], 94.9%; in experiment [5] it was 101%; in experiment [6], 116%. Besides, the growth in experiment [7] was 119%; in [8] it was 116%; in experiment [9] it was 79.8%; in experiment [10], 71.3%; in experiment [12], 105%; in [13] it was 117%. Besides, the growth in [14] is 116%; in experiment [15], 103%; in [16], 160%; in [19] it was 119%; in experiment [17] it was 103%; in experiment [18], 112%.
For the compound `O=C(NC(=S)Nc1ccc(Cl)cc1)c1ccccc1`, the growth in experiment [1] was 108%; in [2] it was 78.7%; in experiment [3], 98.4%; in [4], 83.1%; in experiment [5] it was 117%; in experiment [6] it was 101%. In addition, the growth in [7] is 103%; in experiment [8] it was 102%; in [9] it was 72.8%; in experiment [10] it was 67.9%; in experiment [11] it was 95.3%; in experiment [12], 102%. Moreover, the growth in experiment [13] is 84.8%; in experiment [14] it was 85.6%; in experiment [15] it was 115%; in [19] it was 125%; in experiment [17], 127%; in experiment [18], 104%.
As for `CC(C)(C)OC(=O)N1CC(Cn2cc(C(F)(F)F)c3c(Cl)ncnc32)C1`, the growth in experiment [1] was -77.4% (active); in experiment [2] it was 50.3%; in experiment [3], -25.4% (active); in experiment [4], -95.1% (active); in experiment [5], 115%; in [6], 73.5%. Also, the growth in experiment [7] was 34.2%; in experiment [8], -26.6% (active); in experiment [9], -37.5% (active); in experiment [10] it was -60.9% (active); in experiment [11] it was -48.4% (active); in [12] it was -72.4% (active). Also, the growth in experiment [13] is 112%; in [14], 81.6%; in experiment [15] it was -24.4% (active); in [16] it was -79.1% (active); in experiment [17] it was -9.74% (active); in experiment [18], 77.7%.
